Compound activity from PubChem.
Shown are actives, neighbours in structure and some others; about 2.4% of the full set was active somewhere.
Cruzain noTriton = qHTS Assay for Promiscuous and Specific Inhibitors of Cruzain (without detergent). AID 1476, 2009. hit rate 2.3% among 200,000. purified cruzain, Z-FR-AMC fluorescence, no detergent. Cruzipain (Trypanosoma cruzi), P25779. Potency, µM, hits mostly inhibitors; also: nearly all actives have a fitted effect of over 40% in size
Target sequence (P25779 123-467 limits assumed): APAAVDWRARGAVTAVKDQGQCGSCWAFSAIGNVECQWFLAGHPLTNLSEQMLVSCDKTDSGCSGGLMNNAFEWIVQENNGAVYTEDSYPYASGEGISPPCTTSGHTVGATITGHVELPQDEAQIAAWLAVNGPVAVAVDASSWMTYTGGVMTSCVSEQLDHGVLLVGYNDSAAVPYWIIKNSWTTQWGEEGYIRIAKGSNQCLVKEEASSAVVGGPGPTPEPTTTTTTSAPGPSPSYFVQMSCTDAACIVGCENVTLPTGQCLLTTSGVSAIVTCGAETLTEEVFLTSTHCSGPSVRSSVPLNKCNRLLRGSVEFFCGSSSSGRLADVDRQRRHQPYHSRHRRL
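Purified cruzain at 1.5 nM, pre-incubated 15 min with compound at room temperature in 100 mM sodium acetate pH 5.5, 5 mM DTT, 0.00005% Triton X-100. Reaction started with 2 uM Z-FR-AMC; AMC fluorescence increase over 60 s gives rate.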
Cruzain Triton = qHTS Assay for Promiscuous and Specific Inhibitors of Cruzain (with detergent); Cruzipain (Trypanosoma cruzi), P25779; purified cruzain, Z-FR-AMC fluorescence, 0.01% Triton; Potency, µM, actives largely listed as inhibitors; hit rate 0.43% among 200,000; also: nearly all actives have a fitted effect of over 40% in size
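15 min RT preincubation of 1.5 nM cruzain with compound, then 2 uM Z-FR-AMC added; kinetic AMC fluorescence, 60 s delta. Triton X-100 0.01%, pH 5.5.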
A number is an active result; . = inactive; ? = inconclusive. Calls follow the shape of the dose curve; as a rule, active = well fitted curve in the direction sought with a large enough effect; inconclusive = small, poorly fitted or top-dose-only effect, or another doubt; inactive = no such curve, though single readings can be large; an effect the other way counts as inactive or inconclusive.

SMILES | Cruzain noTriton | Cruzain Triton
Cc1cc(C(=O)N2CCN(c3ccc(F)cc3)CC2)c2c(C)nn(-c3cccc(Cl)c3C)c2n1 | . | .
COc1ccccc1CN1CC[C@@]2(CCCN(C(=O)c3cc(C(F)(F)F)cc(C(F)(F)F)c3)C2)C1 | . | .
CCc1cccc(NC(=O)C(Cc2ccccc2)NS(=O)(=O)c2ccc3c(c2)c(=O)n(C)c(=O)n3C)c1 (stereo not given) | . | .
O=C(Oc1ccc(N(Cc2cccs2)C2=NS(=O)(=O)c3ccccc32)cc1)c1ccccc1Cl | 10µM | .
COc1ccc(CCNC(=O)c2c(Nc3ccccc3C)sc(C(=O)c3ccccc3)c2N)cc1OC | ? | .
COc1ccc(CC(=O)NC2CC(=O)N(c3cccc(F)c3)C2)cc1OC (stereo not given) | . | .
COc1ccccc1/C=C\C=N\n1c(-c2ccc(Cl)cc2)n[nH]c1=S | ? | .
Cc1ccc(CNC(=O)c2cc3c(=O)n4cccc(C)c4nc3n(CC3CCCO3)c2=N)cc1 (stereo not given) | ? | .
CC(=O)C(N=Nc1ccccc1)(Sc1nnc(-c2ccccc2)n1-c1ccccc1)C(=O)Nc1ccccc1 (stereo not given) | 25µM | .
O=C(O)c1c[nH]c2c(ccc3[nH]cc(C(=O)O)c(=O)c32)c1=O | . | .
COc1cc2nc(SCc3ccc(C(F)(F)F)cc3)n(Cc3cccs3)c(=N)c2cc1OC | ? | .
Cc1ccc(Cl)cc1NC(=O)C(=O)NCCc1sc(-c2ccc(F)cc2)nc1C | . | .
Cc1cc(C)cc(-n2c(SCC(N)=O)nc3c(oc4ccccc43)c2=O)c1 | . | .
COc1ccc2nc(NC(=O)C3CCCN(S(=O)(=O)c4cccs4)C3)sc2c1 (stereo not given) | 25.1µM | .
CC(=O)c1ccc(NC(=O)c2ccc3c(c2)N(Cc2cccc(Cl)c2)C(=O)c2ccccc2S3=O)cc1 (stereo not given) | . | .
Cc1cc(C)n(-c2nc3ccccc3nc2N2CCN(c3cccc(C(F)(F)F)c3)CC2)n1 | . | .
CCC(CC)C1=NN2C(=N)/C(=C\c3cc(C)n(-c4cccc(C)c4)c3C)C(=O)N=C2S1 | 25µM | .
COc1ccc(Br)c2c1-c1nc(NC(=O)c3cccc(C)c3)sc1C2 | 6.31µM | .
O=C(Cn1c(C(=O)N2CCN(C3CCCCC3)CC2)cc2sccc21)c1ccccc1 | . | .
O=C(Nc1ccc([N+](=O)[O-])cc1)Nc1nc(-c2ccc(Cl)s2)cs1 | 5µM | .
O=C(N/N=C/c1cccc(OC2CSC2)c1)c1ccccc1O | 10µM | .
CC(=O)c1ccc(NC(=O)c2ccc3nc(-c4ccco4)c(-c4ccco4)nc3c2)cc1 | ? | 14µM
Cc1ccccc1Cc1c(C)nc2c(C(=O)NCc3ccc4c(c3)OCO4)cnn2c1C | . | .
Cc1ccc2nc(-c3ccc(Cl)c(NC(=O)COc4ccc([N+](=O)[O-])cc4)c3)oc2c1 | . | .
Cc1ccccc1OC(=O)CSc1nnc(-c2cccs2)o1 | . | .
SMILES | Cruzain noTriton | Cruzain Triton
COc1ccc(CC(=O)Nc2ccc(-c3noc(-c4cc(OC)c(OC)c(OC)c4)n3)cc2)cc1 | . | .
Cn1c(=O)c2c(-c3ccccc3)n3c(c2n(C)c1=O)C(c1ccccc1[N+](=O)[O-])Nc1ccccc1-3 (stereo not given) | . | .
CCc1ccc(NC(=O)N(Cc2ccco2)C(C)c2cccs2)cc1 (stereo not given) | . | .
Cc1cc(C)cc(NC(=O)Cn2nnc(-c3nc(-c4ccncc4)no3)c2N)c1 | . | .
CCOC(=O)c1c(/N=C/c2c(O)n(-c3ccc(F)cc3)c(=S)[nH]c2=O)sc2c1CCCC2 | . | .
CCc1ccc(-n2nc(CO)c(C(=O)NCc3ccccn3)n2)cc1 | . | .
CC(=O)c1cccc(NC(=O)c2ccc3c(c2)c(C)c(C)n3Cc2ccc(Cl)cc2)c1 | 6.31µM | .
COc1cc(C2C(C#N)=C(N)Oc3c2ccc2ccccc32)ccc1OCC(=O)Nc1ccc(C)cc1 (stereo not given) | 10µM | .
CCOC(=O)c1c(C)[nH]c(C(=O)COC(=O)[C@H](C)NC(=O)c2ccccc2Cl)c1C | . | .
COc1ccccc1N=Cc1nc(-c2ccccc2)oc1OC(C)=O | 20µM | 25.1µM
O=C(c1cccc(N2C(=O)C3CC=CCC3C2=O)c1)N1CCN(c2ccccc2)CC1 (stereo not given) | 15.8µM | 22.4µM
Cc1ccc(CNC(=O)C(=O)NCC(c2cccs2)S(=O)(=O)c2ccc(C)cc2)cc1 (stereo not given) | . | .
CCN(C(=O)c1coc(=O)c2ccccc12)c1ccccc1C | . | .
Cc1cc(=O)n(CC(=O)Nc2ccc([N+](=O)[O-])cc2)c(-n2nc(C)cc2C)n1 | . | .
CCC(Cn1nnc2ccccc2c1=O)NC(=O)Nc1cc(C)cc(C)c1 (stereo not given) | . | .
O=c1cc(-c2ccccc2)nc2nc(-c3ccco3)[nH]n12 | 0.398µM | .
Cc1nn(-c2nnc(NCc3ccccc3)nn2)c(C)c1Br | ? | 13µM
C=CCC(C)(O)C(=O)OCC (stereo not given) | . | .
O=C(c1csnn1)N1CCC2(CC1)CCN(c1cccc(-c3ccccc3)c1)CC2 | ? | .
CC(C)CN(Cc1c(O)ccc2c3c(c(=O)oc12)CCC3)CC(C)C | . | 28µM
CCOc1ccc(CCNC(=O)CCCn2nc(C)c3sc4ccccc4c3c2=O)cc1 | ? | .
O=C(Cn1c(=O)n(Cc2nc(-c3ccccc3)no2)c(=O)c2cc3c(cc21)OCO3)Nc1ccccc1 | ? | .
CCc1nnc(SCc2nc(-c3ccc(OC)cc3)oc2C)c2cc3sccc3n12 | ? | .
CN1C(=O)C2(c3ccccc31)N(c1cccc(C(F)(F)F)c1)C(=O)CS2(=O)=O (stereo not given) | 5µM | .
Cc1ccc(NC(=O)Cn2cnc3sc(C)c(S(=O)(=O)N4CCN(c5ncccn5)CC4)c3c2=O)cc1F | . | .
SMILES | Cruzain noTriton | Cruzain Triton
COC(=O)CCC(=O)NC(=S)Nc1sc(C)c(C)c1C(N)=O | ? | .
CCCCOc1ccc(C(=O)NCC(=O)OC2CCOC2=O)cc1 (stereo not given) | ? | 20µM
CCN(CC)c1ccc(-c2nc(-c3ccco3)no2)cc1[N+](=O)[O-] | 16µM | .
COc1ccc(C(=O)Nc2ccc(NC(=O)c3cccs3)cc2)cc1Cl | 7.9µM | .
CCCCNc1ccc(-c2nc(-c3ccco3)no2)cc1[N+](=O)[O-] | ? | .
CC(C)CC(=O)Nc1ccc(C(=O)NNC(=O)C(c2ccccc2)c2ccccc2)cc1 | 25µM | .
O=C(CSc1cn(CC(=O)N2CCCC2)c2ccccc12)Nc1cc(C(F)(F)F)ccc1Cl | ? | .
CN1CCC[C@@H]1c1cccnc1.O=C(O)c1ccccc1O.O=C([OH2+])c1ccccc1O.O=C([OH2+])c1ccccc1O.O=C([OH2+])c1ccccc1O.[Mn] | . | .
O=C(CS(=O)(=O)c1cccc2nsnc12)NCc1ccccc1 | . | .
Cc1cccc(NS(=O)(=O)c2ccc3[nH]c4c(c3c2)CCCCCC4)c1 | . | .
COc1ccc(C(=O)Nc2cc(C)c(O)c(-c3nc4ccccc4s3)c2)cc1OC | . | .
COc1ccccc1N(O)C1CC(=O)N(c2ccc(Br)cc2)C1=O (stereo not given) | ? | .
CCC[C@H]1C[C@H](C(=O)N[C@@H]([C@H]2O[C@@H](SC)[C@@H](O)[C@@H](O)[C@@H]2O)[C@H](C)Cl)N(C)C1 | . | .
Cc1cccc(OCC(=O)NC(Cc2ccccc2)C(=O)O)c1 (stereo not given) | . | .
CN(C)c1ccc(NC(=O)C2(c3cccs3)CCOCC2)cc1 | . | .
O=C(O)c1cccc(CN2CCCCC2)c1 | . | .
COc1ccc(/C=N/NC(=S)Nc2ccccc2)cc1COc1ccc(F)cc1 | 7.94µM | .
O=S(=O)(c1ccccc1)c1nc(-c2ccco2)oc1NCCN1CCOCC1 | . | .
